Bioassay records deposited in PubChem BioAssay by National Center for Advancing Translational Sciences (NCATS).
This excerpt belongs to a sample that is enriched for hits.
TbPYK inhibitor = blocks Trypanosoma brucei pyruvate kinase; Q57TT1; TbPYK enzyme, Kinase-Glo Plus ATP luminescence, 45 min; Potency, µM (series often up to 76.8 µM), for inactives: at the highest dose activity, negative = inhibition, hits mostly inhibitors; actives 0.12% (n = 410,000); also: potency is read from the fitted curve at half-maximal effect; % is scaled to controls: 0 for no effect and ±100 for the full control effect; nearly all actives have a fitted effect of over 50% in size
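Luminescent Kinase-Glo Plus end-point after 45 min room-temperature reaction of T. brucei pyruvate kinase started with 130 uM ADP (final). Buffer TEA 50 mM pH 7.2 with KCl, MgCl2, BSA, Tween-20; titration-based qHTS with fitted concentration-effect curves.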
Shiga toxin inh = Shiga toxin inhibition; Vero cells, Shiga toxin protein synthesis inhibition reporter; inhibition, % at 38.7 µM; actives 9.2% (n = 290,000); AID 2315; in the data active = inhibition mostly above about 28%, no sharp cut-off; inactive = mostly below about 43%; also: 0% is about no effect
Cycloheximide cs = counter-screen for Shiga toxin inhibitors: cycloheximide protein synthesis inhibition. cell reporter, cycloheximide protein synthesis inhibition counterscreen. max response, %. actives 12% (n = 300,000). AID 2314; in the data active = max response mostly above about 13%, no sharp cut-off; inactive = mostly below about 14%; also: read at 38.3 µM for the half of the compounds with a filed dose; 0% is about no effect
Giardia FBPA inh-1 = Giardia lamblia aldolase inhibition. A8B2U2. purified Giardia FBPA. Potency, µM (top dose mostly 59.6 µM), without a hit: at the highest dose activity, negative = inhibition, most hits filed as inhibitors. actives 0.71% (n = 290,000). AID 2451; also: potency is read from the fitted curve at half-maximal effect; % is scaled to controls: 0 for no effect and ±100 for the full control effect; nearly all actives have a fitted effect of over 55% in size
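40 nM FBPA preincubated 10 min at RT with compound (up to 57.5 uM final), then substrate plus GAPDH/TPI/NAD/arsenate coupling and diaphorase/resazurin added. Fluorescence read after 20 min at RT, 525/598 nm.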
RE007 growth inh = less growth of the S. pombe RE007 Vpr strain; S. pombe RE007 Vpr strain, BacTiter-Glo ATP luminescence, 24 h; Potency, µM (titrated, usually from 92.2 µM), for the others: at the top dose activity change, negative = less growth, hits mostly inhibitors; actives 0.21% (n = 360,000); active = well fitted falling curve with a large enough effect; inconclusive = small, poorly fitted or top-dose-only effect; inactive = no such curve, though single readings can be large or run the other way; also: potency is read from the fitted curve at half-maximal effect; % is scaled to controls: 0 for no effect and ±100 for the full control effect; nearly all actives have a fitted effect of over 50% in size
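Fission yeast RE007 carrying one integrated HIV-1 vpr copy, seeded at OD 0.01 in PMG+AL medium with 23 nL pinned compound. Grown 24 h at 30 degrees; viability read by BacTiter-Glo luminescence after 5 min.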
LmPK inhibitor = LmPK (Leishmania mexicana) enzyme inhibition | Q27686 | purified LmPK, Kinase-Glo ATP luminescence, 1 h | Potency, µM (top dose mostly 57.5 µM), for inactives: at the top dose activity change, negative = inhibition, actives largely listed as inhibitors | actives 0.37% (n = 290,000) | AID 1721; also: potency is read from the fitted curve at half-maximal effect; % is scaled to controls: 0 for no effect and ±100 for the full control effect
Target sequence (Q27686 whole entry, looked up): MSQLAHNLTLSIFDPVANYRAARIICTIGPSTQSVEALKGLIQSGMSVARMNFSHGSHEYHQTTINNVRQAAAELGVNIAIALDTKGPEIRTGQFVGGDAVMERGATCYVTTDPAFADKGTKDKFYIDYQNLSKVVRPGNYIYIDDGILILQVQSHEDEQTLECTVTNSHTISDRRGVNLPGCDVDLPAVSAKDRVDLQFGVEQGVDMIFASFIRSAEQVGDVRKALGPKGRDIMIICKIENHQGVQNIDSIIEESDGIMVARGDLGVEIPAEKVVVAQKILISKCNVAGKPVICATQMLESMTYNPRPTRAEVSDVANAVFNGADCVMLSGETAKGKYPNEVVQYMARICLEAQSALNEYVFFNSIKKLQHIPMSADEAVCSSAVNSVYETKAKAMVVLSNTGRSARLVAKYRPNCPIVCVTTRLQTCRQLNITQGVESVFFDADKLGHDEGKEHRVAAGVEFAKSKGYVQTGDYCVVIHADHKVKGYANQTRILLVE
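Screened at intermediate enzyme activity to detect both inhibitors and activators: LmPK at 0.1 nM, with a 0.5 nM enzyme column as activation reference. PEP 0.5 mM, ADP 0.1 mM; ATP detected by luminescence after 1 h.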
Giardia growth = blocks growth of Giardia lamblia trophozoites; shares compounds with Giardia FBPA inh-1; Giardia lamblia trophozoite growth inhibition; Potency, µM (doses to about 57.5 µM), inactives show at the highest dose activity change, negative = inhibition, hits mostly inhibitors; actives 5% (n = 1,500); AID 2785;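 also: potency is read from the fitted curve at half-maximal effect; trophozoites exposed to compound for 48 h at 37 °C; % is scaled to controls: 0 for no effect and ±100 for the full control effect; nearly all actives have a fitted effect of over 70% in size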
Mammal cell tox = mammalian cytotoxicity of Giardia aldolase inhibitor hits. shares compounds with Giardia FBPA inh-1. mammalian cell viability counter-screen, qHTS. Potency, µM (titrated, usually from 57.5 µM), for inactives: top-dose viability change, negative = toxicity, usual class: inhibitors. actives 4% (n = 1,500);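 also: Chinese hamster ovary cells used as mammalian cytotoxicity surrogate; viability measured as cellular ATP by luminescence; potency is read from the fitted curve at half-maximal effect; compound exposure lasted 48 h before reading; % is scaled to controls: 0 for no effect and ±100 for the full control effect; nearly all actives have a fitted effect of over 60% in size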
Giardia FBPA inh-2 = confirmation of Giardia fructose-bisphosphate aldolase inhibitors; shares compounds with Giardia FBPA inh-1; Potency, µM (top dose mostly 57.5 µM), for inactives: at the top dose activity change, negative = inhibition, usual class: inhibitors; actives 5% (n = 1,500); purified Giardia aldolase enzyme activity, qHTS; also: potency is read from the fitted curve at half-maximal effect; % is scaled to controls: 0 for no effect and ±100 for the full control effect; nearly all actives have a fitted effect of over 45% in size
Rabbit FBPA inh = selectivity test for Giardia aldolase inhibitors: rabbit aldolase; shares compounds with Giardia FBPA inh-1; Rabbit muscle FBPA enzyme inhibition, selectivity counter-screen; Potency, µM (highest dose often 57.5 µM), for the others: top-dose activity, negative = inhibition, usual class: inhibitors; actives 4% (n = 1,500); also: potency is read from the fitted curve at half-maximal effect; % is scaled to controls: 0 for no effect and ±100 for the full control effect; nearly all actives have a fitted effect of over 60% in size
GAPDH coupling = GAPDH inhibition flagged for Giardia aldolase hits; shares compounds with Giardia FBPA inh-1; GAPDH coupling enzyme counterscreen, biochemical, qHTS; Potency, µM (series often up to 57.5 µM), for the others: at the highest dose activity change, negative = inhibition, usual class: inhibitors; actives 6% (n = 1,500); AID 2795; also: potency is read from the fitted curve at half-maximal effect; % is scaled to controls: 0 for no effect and ±100 for the full control effect; nearly all actives have a fitted effect of over 55% in size
An asterisk follows results filed as active; u = inconclusive; x = no result shown; [ ] = another dose, or the depositor's remark. Unless noted, calls follow the shape of the dose curve; as a rule, active = well fitted curve in the direction sought with a large enough effect; inconclusive = small, poorly fitted or top-dose-only effect, or another doubt; inactive = no such curve, though single readings can be large; an effect the other way counts as inactive or inconclusive.

SMILES | TbPYK inhibitor | Shiga toxin inh | Cycloheximide cs | Giardia FBPA inh-1 | RE007 growth inh | LmPK inhibitor | Giardia growth | Mammal cell tox | Giardia FBPA inh-2 | Rabbit FBPA inh | GAPDH coupling
Cc1cccc(C(=O)Nc2nnc(-c3cccnc3)o2)c1 | 1% | 20 | 5 | 16µM* | -4% | -7% | u | u | 4% | -1% | -1%
CCOCc1[nH]c(=S)[nH]c(=O)c1Cc1ccc(OC(C)C)cc1 | 0% | 11 | 5 | -4% | 14% | 8% | x | x | x | x | x
Cc1ccc(S(=O)(=O)N2CCOCC2)cc1NC(=O)CNCc1cccnc1 | 1% | -5 | -5 | 16µM* | 26% | -7% | -8%[10.4 µM] | -1% | -1% | 6% | 7%
COc1ccc(CNC(=O)c2nc(SCc3ccccc3F)ncc2Cl)cc1 | -11% | x | x | x | x | x | x | x | x | x | x
O=C(O)c1ccc[nH]c1=S | -3% | -5 | -2 | 4.5µM* | -4% | -6% | 27%[38.3 µM] | -7% | 2% | 0% | 9%
COc1ccc(CCn2c(NN=C3CCCCC3)nc3c2c(=O)[nH]c(=O)n3C)cc1 | -3% | -4 | -1 | 4.5µM* | 10% | -7% | -5%[10.4 µM] | -1% | 5.6µM* | u | 7.9µM*
CCN1CCN(CC(=O)Nc2nc3ccccc3s2)CC1 | 6% | 6 | 12 | 10µM* | 1% | 0% | -22% | -5% | 2% | 8% | 3%
C=CCNC(=S)NNC(=O)COc1ccc(Br)cc1 | u | 2 | 4 | 6% | 3% | 4% | x | x | x | x | x
CCCN1CCN(CC(=O)Nc2nncs2)CC1 | -1% | -4 | -2 | 4.5µM* | 4% | 2% | 9% | -8% | 7% | 9% | 14%
C=CCN(CC#CCOc1ccccc1OC)CC=C | x | 25 | 5 | 20µM* | x | -1% | 0%[10.4 µM] | 8% | 5% | 15% | 1%
COc1ccc(Cc2c(O)[nH]c(=S)[nH]c2=O)cc1 | u | -4 | -4 | 25µM* | 14% | -2% | -13%[10.4 µM] | 15% | -6% | 11% | 11%
CC1(C)C[C@H]2C3=CCC4[C@@]5(C)CC[C@H](O)[C@](C)(CO)C5CC[C@@]4(C)[C@]3(C)C[C@H]3O[C@@H]1[C@H](O)[C@]32CO (stereo partly specified) | 1% | x | x | x | -11% | x | x | x | x | x | x
O=C(NCc1ccccc1)c1ccc(/C=N/O)nc1 | 9% | -8 | -1 | 2% | 7% | -4% | x | x | x | x | x
CC(=O)CSc1nnc2[nH]c(=O)cc(N)n12 | 4% | x | x | x | x | x | x | x | x | x | x
Cc1ccc(N=Nc2c(C)[nH]n(C(N)=S)c2=O)cc1 | 4% | 56 | 26 | -1% | -12% | -2% | x | x | x | x | x
O=C(Nc1nnc(S(=O)(=O)N2CCCCC2)s1)c1ccc(F)cc1 | 1% | x | x | x | x | x | x | x | x | x | x
CCOC(=O)N1CCN(CC(=O)Nc2nnc(C(F)(F)F)s2)CC1 | 22% | 4 | 6 | 5µM* | 0% | -3% | u | -6% | 7% | 6% | -10%
COc1ccc(NC(=S)N(CCCN2CCOCC2)C(C)c2cc3cccc(OC)c3o2)cc1 (stereo unspecified) | -6% | -17 | 13 | 11µM* | 10% | 1% | u | 0% | -2% | 2% | 5%
CC(Oc1ccccc1)C(=O)Nc1nc(-c2ccncc2)cs1 (stereo unspecified) | -3% | x | x | x | -3% | x | x | x | x | x | x
COc1cccc(NC(=O)NC(=O)c2c(C)cc(Cl)nc2Cl)c1 | 0% | -1 | -3 | -2% | -5% | 4% | x | x | x | x | x
O=C(Cn1c(=O)n(-c2ccc(Cl)cc2)c(=O)c2c3c(sc21)CCCCC3)Nc1cccc(Cl)c1 | 6% | x | x | x | x | x | x | x | x | x | x
Cc1nnc(NC(=O)CN2CC(C)OC(C)C2)s1 (stereo unspecified) | -2% | -3 | 1 | 2.5µM* | 0% | -7% | -5%[38.3 µM] | -7% | 0% | 2% | 4%
COc1ccc(C=O)c(-c2c(-c3ccccc3OC)sc3ccccc23)c1 | 4% | x | x | x | -5% | x | x | x | x | x | x
CN(C)Cc1csc(Nc2ccc(C(F)(F)F)cn2)n1 | 0% | x | x | x | -21% | x | x | x | x | x | x
Cc1ccc(C(=O)Nc2nnc(S(=O)(=O)N3CCOCC3)s2)cc1 | 0% | -3 | 1 | 18µM* | 6% | -4% | u | 1% | u | u | 25µM*
